An excerpt weighted towards active compounds, which were near 0.83% of everything screened.
GLS inhibitor = inhibitors of human glutaminase (GLS); O94925; GLS enzymatic activity, qHTS titration; Potency, µM (series often up to 45.5 µM), for the others: at the highest dose activity change, negative = inhibition, usual class: inhibitors; 0.21% of 410,000 active; active = well fitted inhibition curve with a large enough effect; inconclusive = small, poorly fitted or top-dose-only effect, or another doubt; inactive = no such curve, though single readings can be large or run the other way; also: potency is read from the fitted curve at half-maximal effect; % is scaled to controls: 0 for no effect and ±100 for the full control effect
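Assay buffer: 45 mM KH2PO4 pH 8.2, 0.02% Tween-20. hKGA acts on L-glutamine (1 mM solution added); product glutamate is reported by an oxidase/peroxidase Amplex Red coupling, with fluorescence taken at baseline and 30 min.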
MLL CXXC-DNA inh = MLL CXXC-DNA interaction inhibition; Q03164; MLL-CXXC / FITC-HOXA9 DNA fluorescence polarization; Potency, µM (series often up to 115 µM), for inactives: at the top dose activity change, negative = inhibition, usual class: inhibitors; 0.037% of 290,000 active; active = well fitted inhibition curve with a large enough effect in the polarisation, with a control signal flat, not every such curve was filed as active; inconclusive = small, poorly fitted or top-dose-only effect, or effect the other way, or a change in a side signal; inactive = no such curve, though single readings can be large or run the other way; the % refers to the polarisation; also: potency is read from the fitted curve at half-maximal effect
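Purified MLL-CXXC (added from a 7 uM solution) was preincubated 5 min at ambient with pinned compounds in 50 mM Tris-HCl pH 7.5, 50 mM NaCl, 1 mM DTT, 0.05% BSA. Fluorescein-labeled HOX-A9 DNA (50 nM solution) followed, 30 min, then polarization read.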
CtBP-E1A inh = CtBP/E1A binding inhibition; 0.49% of 340,000 active; AlphaScreen GST-E1A/His-CtBP binding, 1536-well; hits give low values; activity change, % (concentration not given with the values); also: % is scaled to controls: 0 for no effect and ±100 for the full control effect
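Homogeneous bead-based format: GST-tagged E1A captured on glutathione donor beads, His-tagged CtBP on nickel acceptor beads; compounds precede bead addition by 2 h at 37 °C.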
Menin-MLL TR inh = inhibitors of human menin-MLL interaction, mutant MLL peptide. O00255. Menin + Texas Red MLL mutant peptide, fluorescence polarization. Potency, µM (titrated, usually from 61.6 µM), inactives show at the highest dose FP activity change, negative = inhibition, usual class: inhibitors. 0.23% of 270,000 active; active = well fitted inhibition curve with a large enough effect in the polarisation, with a control signal flat, not every such curve was filed as active; inconclusive = small, poorly fitted or top-dose-only effect, or effect the other way, or a change in a side signal; inactive = no such curve, though single readings can be large or run the other way; the % refers to the polarisation; also: potency is read from the fitted curve at half-maximal effect; % of control where 0% means no effect
Menin MLL FP FL = inhibitors of human menin-MLL interaction, wild-type MLL peptide; FP activity change, % at 61.4 µM; 290,000 tested, under 10 active; Fluorescence polarization, fluorescein-MLL peptide displacement from menin; active = well fitted curve in the direction sought with a large enough effect in the polarisation, not every such curve was filed as active; inconclusive = small, poorly fitted or top-dose-only effect, or effect the other way, or a change in a side signal; inactive = no such curve, though single readings can be large or run the other way; the % refers to the polarisation; also: % of control where 0% means no effect
Six1-Eya2 blk = Six1/Eya2 interaction inhibition; 0.56% of 360,000 active; AlphaScreen GST-Six1/His-Eya2 binding, biochemical; hits give low values; Q15475+O00167; activity change, % (no concentration beside the values); also: % is scaled to controls: 0 for no effect and ±100 for the full control effect
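Six1/Eya2 binding was read as AlphaScreen signal after compounds were pinned into GST-Six1 plus His-tagged Eya2 (5X stock 250/500 nM) in pH 8.0 Tris/NaCl/TCEP buffer, beads added, then incubated 1 h, 37 C, dark.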
Numbers without * were called inactive; [ ] = another dose, or the depositor's remark. Rule as the data show it, unless noted: active = activity change below about -65%; inconclusive = mostly about -30% to -63%; inactive = weaker than that.

`COc1cccc(/C=N/Nc2snc(SC)c2C#N)c1O` gave GLS inhibitor 19%, MLL CXXC-DNA inh 16%, CtBP-E1A inh -76*, Menin-MLL TR inh inconclusive, Menin MLL FP FL 2 and Six1-Eya2 blk inconclusive.
`Cc1ccc(N/C=C(\C2OC(=O)c3ccccc32)[N+](=O)[O-])c(C)c1` (centres undefined) gave GLS inhibitor 9%, MLL CXXC-DNA inh -1%, Menin-MLL TR inh -5%, Menin MLL FP FL -17 and Six1-Eya2 blk 0.
`COc1c(C2=CC(=O)N(C)C2=O)c2c(n1C)C(=O)c1ccccc1C2=O` gave Menin-MLL TR inh -10% and Menin MLL FP FL 2.
Screening C(C#CCCCCCCCCC[n+]1ccccc1)#CCCCCCCCCC[n+]1ccccc1 returned GLS inhibitor -14%, MLL CXXC-DNA inh 15%, CtBP-E1A inh -6, Menin-MLL TR inh 32µM*, Menin MLL FP FL -7 and Six1-Eya2 blk 9.
For O=C(NNC(=S)NC(=O)c1cccnc1)c1ccc(F)cc1 the results were GLS inhibitor 0%, MLL CXXC-DNA inh -26%, CtBP-E1A inh -3, Menin MLL FP FL 0 and Six1-Eya2 blk -1.
`COc1ccc(C(=O)Nc2cc(C(C)=O)c(C)oc2=O)cc1` gave GLS inhibitor -6%, MLL CXXC-DNA inh 8%, CtBP-E1A inh 2, Menin-MLL TR inh 3%, Menin MLL FP FL 2 and Six1-Eya2 blk 6.
For CC(C)CCNC(=O)CSc1nc2ccccc2nc1Cc1ccccc1 the results were GLS inhibitor -3%.
For Cc1ccccc1C(=O)NNC(=S)Nc1cccc(C(F)(F)F)c1 the results were GLS inhibitor 18µM*, MLL CXXC-DNA inh 4%, CtBP-E1A inh 5, Menin-MLL TR inh inconclusive and Six1-Eya2 blk -7.
Screening Cc1nonc1C(=O)N/N=C/c1ccc(O)cc1O returned GLS inhibitor inconclusive, MLL CXXC-DNA inh 0%, Menin-MLL TR inh 1%, Menin MLL FP FL -1 and Six1-Eya2 blk -90*.
`CCOC(=O)CSc1cccc2cccnc12` gave GLS inhibitor 5%, MLL CXXC-DNA inh -25%, CtBP-E1A inh -92*, Menin-MLL TR inh -4%, Menin MLL FP FL 2 and Six1-Eya2 blk -89*.
`O=S(=O)(Nc1cc(O)cc2cccnc12)c1ccc(Br)s1` gave Menin-MLL TR inh inconclusive and Menin MLL FP FL 0.
Screening Oc1ccc(N=Nc2ccc3c(c2)OCCO3)c2ncccc12 returned GLS inhibitor -10%, MLL CXXC-DNA inh -1%, Menin MLL FP FL 2 and Six1-Eya2 blk -76*.
`COc1cc(OC)c(NC(=O)Nc2cc(C)on2)cc1Cl` gave Menin-MLL TR inh inconclusive and Menin MLL FP FL -4.
Screening CSC(=S)NN=C(C)c1cccc(C)n1 returned GLS inhibitor 2%, CtBP-E1A inh -93* and Six1-Eya2 blk -91*.
COC(=O)CSc1nnc(-c2ccc(NS(=O)(=O)c3ccccc3)cc2)o1 was read as GLS inhibitor 9%, MLL CXXC-DNA inh -10%, CtBP-E1A inh 21, Menin-MLL TR inh -8%, Menin MLL FP FL -1 and Six1-Eya2 blk 6.
For COc1ccc(/C=C/C(=O)Nc2ccc3nc4n(c(=O)c3c2)CCCC4)cc1 the results were GLS inhibitor -1%, MLL CXXC-DNA inh 6%, CtBP-E1A inh -4, Menin-MLL TR inh -3%, Menin MLL FP FL -3 and Six1-Eya2 blk -12.
Screening CCOC(=O)C1CCN(Cc2ccccc2C(F)(F)F)CC1 returned GLS inhibitor -8%, MLL CXXC-DNA inh -5%, CtBP-E1A inh 10, Menin-MLL TR inh 1%, Menin MLL FP FL 0 and Six1-Eya2 blk 12.
`COc1cc(NC(C)CCCNC(C)C)c2ncccc2c1OC` (centres undefined) gave GLS inhibitor inconclusive, CtBP-E1A inh -14 and Six1-Eya2 blk -5.
For COc1ccc(-n2cnc3cc(C(=O)NC4CCCCCC4)ccc32)cc1 the results were GLS inhibitor 3%.
Screening CC[C@H](C)C(=O)O[C@H]1CCC=C2C=C[C@H](C)[C@H](CC[C@@H]3C[C@H](O)CC(=O)O3)C21 (some centres undefined) returned MLL CXXC-DNA inh -6%, Menin-MLL TR inh inconclusive and Menin MLL FP FL 8.
For CN(C)c1ccc(C(=O)C(O)c2ccccc2)cc1 (centres undefined) the results were GLS inhibitor 40%, MLL CXXC-DNA inh -5%, CtBP-E1A inh 5, Menin-MLL TR inh 15%, Menin MLL FP FL 2 and Six1-Eya2 blk 2.
`COc1ccc(N2Cc3cccc(C(=O)N4CCN(C(=O)c5ccco5)CC4)c3C2=O)cc1` gave GLS inhibitor 18µM*, MLL CXXC-DNA inh 2%, CtBP-E1A inh -5, Menin-MLL TR inh 5%[11.7 µM], Menin MLL FP FL 7 and Six1-Eya2 blk -3.
For CC(=O)Nc1sc(N)nc1-c1ccccc1 the results were GLS inhibitor 13%, MLL CXXC-DNA inh -9%, CtBP-E1A inh 4, Menin-MLL TR inh 1%, Menin MLL FP FL -4 and Six1-Eya2 blk 6.
CCCCn1c(=O)c2ccccc2n2c(=S)[nH]nc12 was read as GLS inhibitor 13µM*, MLL CXXC-DNA inh 1%, CtBP-E1A inh -14, Menin-MLL TR inh 0%, Menin MLL FP FL -3 and Six1-Eya2 blk -27.
`CCOc1ccc(NC(=O)CCCc2nc(-c3cccc(OC)c3)no2)cc1` gave GLS inhibitor -3%.
`CCN(CC)c1ccc(/C=N/N2CCN(Cc3ccccc3)CC2)c(O)c1` gave GLS inhibitor 27%, MLL CXXC-DNA inh 8%, CtBP-E1A inh inconclusive, Menin-MLL TR inh -12%, Menin MLL FP FL -1 and Six1-Eya2 blk -75*.
Screening CCCCCCCCCCCCCCOc1ccc(C(=O)O)o1 returned Menin-MLL TR inh -8% and Menin MLL FP FL inconclusive.
Screening O=c1oc2cc(O)ccc2c2oc3cc(O)ccc3c12 returned GLS inhibitor 7.9µM*, MLL CXXC-DNA inh 6%, CtBP-E1A inh inconclusive, Menin-MLL TR inh inconclusive, Menin MLL FP FL 0 and Six1-Eya2 blk -13.
`CCCC(=O)NNc1c2ccccc2nc2ccccc12` gave GLS inhibitor 27%, MLL CXXC-DNA inh -11%, CtBP-E1A inh -13, Menin-MLL TR inh 1%, Menin MLL FP FL 5 and Six1-Eya2 blk -11.
